High-throughput results from PubChem.
The entries come from a sample that favours hits as a whole.
Glioma ERSR ind – qHTS for Inducers of the Endoplasmic Reticulum Stress Response (ERSR) in Human Glioma: qHTS | actives 0.02% (n = 420,000) | AID 602332, 2012 | Potency, µM, usual class: activators | U87-MG GRP78 promoter luciferase reporter, 16 h; note: series mostly up to about 76 µM; nearly all actives have a fitted effect of over 35% in size
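Stably transfected U87-MG glioma cells carrying a GRP78-based luciferase sensor; 16 h compound incubation. Luminescence end-point read 10 min after Bright-Glo addition at room temperature.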
G9a block – qHTS Assay for Inhibitors of Histone Lysine Methyltransferase G9a. actives 8.8% (n = 350,000). Potency, µM (highest dose often 102 µM), most hits filed as inhibitors. AID 504332, 2011. G9a H3K9 monomethylation, AlphaScreen, 2 h. Histone-lysine N-methyltransferase EHMT2 (Homo sapiens), Q96KQ7; note: nearly all actives have a fitted effect of over 75% in size
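G9a (20 nM) preincubated 15 min RT with compounds, then 500 nM biotinylated H3K9 peptide and 20 uM SAM added; 2 h RT reaction. Monomethyl-H3K9 product detected by AlphaScreen with anti-H3K9me1 antibody, streptavidin donor and anti-rabbit IgG acceptor beads.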
ALOX12 inh – Primary qHTS assay for inhibitors of human arachidonate 12S-lipoxygenase (ALOX12): Round 2; Polyunsaturated fatty acid lipoxygenase ALOX12 (Homo sapiens), P18054; purified 12hLO, xylenol orange hydroperoxide absorbance; Potency, µM (highest dose often 108 µM), hits mostly inhibitors; actives 1.1% (n = 580,000); AID 1671190, 2021
Target sequence (P18054 whole entry, looked up): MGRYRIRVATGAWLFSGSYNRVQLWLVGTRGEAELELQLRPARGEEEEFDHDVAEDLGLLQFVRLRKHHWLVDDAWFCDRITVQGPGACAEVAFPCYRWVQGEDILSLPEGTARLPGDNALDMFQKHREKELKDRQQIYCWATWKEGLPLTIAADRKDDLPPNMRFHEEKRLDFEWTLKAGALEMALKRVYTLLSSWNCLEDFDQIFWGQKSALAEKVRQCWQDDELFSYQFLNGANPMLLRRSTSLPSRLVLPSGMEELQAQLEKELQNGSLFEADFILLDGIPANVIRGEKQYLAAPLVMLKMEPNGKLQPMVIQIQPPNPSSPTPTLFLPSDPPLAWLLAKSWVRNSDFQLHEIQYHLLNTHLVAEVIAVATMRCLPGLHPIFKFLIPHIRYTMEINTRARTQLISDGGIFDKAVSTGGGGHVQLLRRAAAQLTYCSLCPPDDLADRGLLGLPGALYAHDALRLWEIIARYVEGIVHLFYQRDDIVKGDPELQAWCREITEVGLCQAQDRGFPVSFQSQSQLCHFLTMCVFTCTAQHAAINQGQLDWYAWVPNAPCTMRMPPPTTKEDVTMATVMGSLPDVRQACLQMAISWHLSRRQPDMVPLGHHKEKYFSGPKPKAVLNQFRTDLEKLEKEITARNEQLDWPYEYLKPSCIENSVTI
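Purified human 12hLO at 150 nM in 25 mM Hepes, 0.01% Triton X-100, pH 7.0, preincubated 15 min at room temperature with compound. Reaction started with 40 uM arachidonic acid, 30 min at room temperature. Hydroperoxide measured by Fe-xylenol orange, 573/405 nm absorbance ratio.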
VDR inhibitor – Inhibitors of the vitamin D receptor (VDR): qHTS; Vitamin D3 receptor (Homo sapiens), P11473; VDR-SRC2-3 peptide fluorescence polarization, 2 h; Potency, µM, hits mostly inhibitors; actives 0.93% (n = 400,000); AID 504847, 2011
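After 23 nl compound addition and a short centrifugation, plates sat for 2 hours at ambient temperature; polarization of fluorescence then indicated loss of VDR binding to peptide SRC2-3.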
Sfp inh – qHTS Assay for Inhibitors of Bacillus subtilis Sfp phosphopantetheinyl transferase (PPTase); 4'-phosphopantetheinyl transferase ffp (Bacillus subtilis), Q9F4F7; Biochemical Sfp PPTase activity, qHTS; Potency, µM, most hits filed as inhibitors; actives 3.5% (n = 310,000); AID 1490, 2009;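 note: the enzyme is Sfp with the accession as filed and its product quenches rhodamine fluorescence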
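Reaction rates are the 30-min fluorescence difference (ex 525, em 598 nm) in wells containing 15 nM Sfp, 5 uM rhodamine-CoA and 12.5 uM BHQ-2-YbbR at pH 7.6 with 10 mM MgCl2.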
Hits are given with their value; [ ] = another dose, or the depositor's remark. Calls come from the whole dose curve; as a rule, active = well fitted curve in the direction sought with a large enough effect; inconclusive = small, poorly fitted or top-dose-only effect, or another doubt; inactive = no such curve, though single readings can be large; an effect the other way counts as inactive or inconclusive.

What do the screens show for `CC(C)(C)c1ccc(CCC(=O)NC(C(N)=O)c2ccccc2)cc1` (stereo not drawn)?
ALOX12 inh: inactive

Results for CCC(=O)N1CCc2cc(S(=O)(=O)CCC(=O)Nc3cccc(F)c3)ccc21 ?
Glioma ERSR ind: inactive; G9a block: 22.4µM; ALOX12 inh: inconclusive; VDR inhibitor: inactive; Sfp inh: inactive

How did CCOc1ccc(N=C2NN=C(c3cc(C)n(CC4CCCO4)c3C)CS2)cc1 (stereo not drawn) do in these assays?
Glioma ERSR ind: inactive; G9a block: 16µM; ALOX12 inh: 40µM; VDR inhibitor: inactive; Sfp inh: 56µM

What do the screens show for `CCN(CC)C(=O)CSc1nnc(-c2ccco2)n1N`?
Glioma ERSR ind: inactive; G9a block: inactive[12.7 µM]; ALOX12 inh: inactive; VDR inhibitor: inactive; Sfp inh: inactive

What do the screens show for `CCCCC[C@H](O)/C=C/[C@H]1C(=O)C[C@H](O)[C@@H]1C/C=C\CCCC(=O)O`?
Glioma ERSR ind: inactive; G9a block: inactive; VDR inhibitor: inactive; Sfp inh: inactive

What do the screens show for `COC(=O)C1=C(C)N(C)C(=S)NC1c1ccc(Cl)cc1` (stereo not drawn)?
Glioma ERSR ind: inactive; G9a block: inactive; ALOX12 inh: inconclusive; VDR inhibitor: inactive; Sfp inh: inactive

How did Cc1ccc(OCCN2C(=O)C(=O)c3cc(C)ccc32)cc1 do in these assays?
Glioma ERSR ind: inactive; G9a block: 25.1µM; ALOX12 inh: inconclusive; VDR inhibitor: inconclusive; Sfp inh: inactive

What do the screens show for `O=C(O)CN1C(=O)/C(=C\c2cn(-c3ccccc3)nc2-c2ccccc2)SC1=S`?
Glioma ERSR ind: inactive; G9a block: 11µM; VDR inhibitor: inconclusive; Sfp inh: inconclusive

Results for CCCc1cc(C(=O)Nc2ccc(OC)cc2[N+](=O)[O-])cs1 ?
Glioma ERSR ind: inactive; G9a block: 14µM; ALOX12 inh: inactive; VDR inhibitor: inactive; Sfp inh: inactive

What do the screens show for `COC1CN(c2cccc(F)c2)C12CCN(C(=O)c1ccco1)CC2` (stereo not drawn)?
ALOX12 inh: inactive

What do the screens show for `COc1ccc(OCc2nc(C#N)c(N3CCN(c4ccc(OC)cc4)CC3)o2)cc1`?
Glioma ERSR ind: inactive; G9a block: 11.2µM; ALOX12 inh: inactive; VDR inhibitor: inactive; Sfp inh: inactive

What do the screens show for `Cc1ccc(S(=O)(=O)N2CCCCC2)cc1NC(=O)c1nn(C(C)C)c(=O)c2ccccc12`?
ALOX12 inh: inactive

What do the screens show for `COc1ccc(C(=O)OC(C)C(=O)NC2CCCCC2C)cc1S(=O)(=O)N1CCOCC1` (stereo not drawn)?
Glioma ERSR ind: inactive; G9a block: 79µM; ALOX12 inh: inactive; VDR inhibitor: inactive

How did Cc1ccccc1CN(C)CC(=O)Nc1ccccc1-c1ccccc1 do in these assays?
Glioma ERSR ind: inactive; G9a block: inactive; ALOX12 inh: inactive; VDR inhibitor: inactive; Sfp inh: inactive

Results for CC(=O)c1sc(-c2ccc(Br)cc2)nc1C ?
ALOX12 inh: inactive

Results for COC(=O)c1c(N2C(=O)[C@H]3[C@@H](C2=O)[C@]2(C(=O)Nc4c(C)cccc42)N2CCC[C@@H]32)sc(C)c1C ?
Glioma ERSR ind: inactive; G9a block: inconclusive; ALOX12 inh: inconclusive; VDR inhibitor: inactive; Sfp inh: inactive

How did CC(C)Cn1cnc2c(c(-c3ccccc3)c(-c3ccccc3)n2Cc2ccco2)c1=N do in these assays?
Glioma ERSR ind: inactive; G9a block: inconclusive; ALOX12 inh: inactive; VDR inhibitor: inactive; Sfp inh: inactive

How did O=C1SC(Nc2ccc(Cl)cc2)C(=O)N1Cc1ccccc1 (stereo not drawn) do in these assays?
Glioma ERSR ind: inactive; G9a block: inactive; ALOX12 inh: inconclusive; VDR inhibitor: inactive

Results for Cc1ccc(-c2ccc(CN3C(C)C(=O)N(Cc4cn(Cc5ccco5)nn4)CCS3(=O)=O)cc2)cc1 (stereo not drawn) ?
Glioma ERSR ind: inactive; ALOX12 inh: 11µM

How did Cn1ccc2c(N3CCCCC3)cc3c(c21)C1CCC3C1 (stereo not drawn) do in these assays?
Glioma ERSR ind: inactive; ALOX12 inh: inconclusive

Results for O=C(CSc1ccc(Cl)cc1)c1ccco1 ?
Glioma ERSR ind: inactive; G9a block: inconclusive; VDR inhibitor: inconclusive; Sfp inh: 45µM

What do the screens show for `O=[N+]([O-])c1ccc(N2N=C(c3ccco3)CC2c2ccccc2)cc1` (stereo not drawn)?
Glioma ERSR ind: inactive; G9a block: 7.94µM; ALOX12 inh: inconclusive; VDR inhibitor: inactive; Sfp inh: 50.1µM

How did COc1ccc(C(C(=O)NC2CCCC2)N(C(=O)c2ccco2)c2ccc(OC)c(OC)c2)cc1 (stereo not drawn) do in these assays?
Glioma ERSR ind: inactive; G9a block: inactive; ALOX12 inh: inactive; VDR inhibitor: inactive; Sfp inh: inactive

What do the screens show for `COc1cccc(/C=C2/CCC(CN(C)C)C2=O)c1` (stereo not drawn)?
Glioma ERSR ind: inactive; ALOX12 inh: inconclusive; VDR inhibitor: 40µM

Results for C=CC(C1=CC(=O)C(OC)=CC1=O)c1ccc(OC)cc1 (stereo not drawn) ?
Glioma ERSR ind: inactive; VDR inhibitor: 11µM; Sfp inh: 40µM

What do the screens show for `NNc1ccc2c(C(F)(F)F)cc(C(F)(F)F)nc2n1`?
Glioma ERSR ind: inactive; G9a block: 35µM; ALOX12 inh: inactive; VDR inhibitor: inactive; Sfp inh: 56µM

How did CC(=O)N1c2ccccc2C(=O)C1N1CCCCC1 (stereo not drawn) do in these assays?
Glioma ERSR ind: inactive; G9a block: 50.1µM; ALOX12 inh: inactive; VDR inhibitor: inactive; Sfp inh: inactive

What do the screens show for `Cc1ccc(Cl)c2c1=NC(=O)C=2c1[nH]c(=S)[nH]c1O`?
Glioma ERSR ind: inactive; G9a block: 7.9µM; ALOX12 inh: inconclusive; VDR inhibitor: inconclusive; Sfp inh: 40µM

How did Cc1cc(SCC(=O)Nc2cccc(S(=O)(=O)N3CCOCC3)c2)nc2ccccc12 do in these assays?
Glioma ERSR ind: inactive; G9a block: 40µM; ALOX12 inh: inactive; VDR inhibitor: inactive; Sfp inh: inactive

What do the screens show for `CCCC(c1nnnn1C1CCCC1)N1CCN(c2ccccc2F)CC1` (stereo not drawn)?
Glioma ERSR ind: inactive; G9a block: 50.1µM; ALOX12 inh: inconclusive; VDR inhibitor: inactive; Sfp inh: inactive

What do the screens show for `CCOC(=O)c1cnc(Nc2ccccc2F)c2ccccc12`?
ALOX12 inh: inactive

Results for COc1cc(OC)c(NC(=O)c2ncoc2-c2ccc(C)o2)cc1Cl ?
ALOX12 inh: inactive

What do the screens show for `CC(=O)/C(N=Nc1cccc(C(F)(F)F)c1)=C(\C)O`?
Glioma ERSR ind: inactive; G9a block: inactive; ALOX12 inh: inactive; VDR inhibitor: inactive; Sfp inh: inactive

How did CC(C)=CC(=O)NCCSc1ccccc1 do in these assays?
ALOX12 inh: inactive

What do the screens show for `Cc1ccc2[nH]c(=O)c(C(c3nnnn3C(C)(C)C)N3CCN(C(=O)c4ccco4)CC3)cc2c1` (stereo not drawn)?
Glioma ERSR ind: inactive; G9a block: inactive[0.501 µM]; ALOX12 inh: inconclusive; VDR inhibitor: inactive; Sfp inh: 45µM

Results for CN(Cc1ccccc1Br)c1ccc(S(N)(=O)=O)cn1 ?
ALOX12 inh: inactive

How did COCCN1Cc2ccc(Nc3ccc(OC)cc3)nc2C(C)(C(=O)Nc2ccccc2)C1 (stereo not drawn) do in these assays?
ALOX12 inh: inactive

How did O=C(CSc1nnc(C2CC2)n1-c1ccccc1)Nc1ccc(N2CCOCC2)cc1 do in these assays?
Glioma ERSR ind: inactive; G9a block: 56µM; ALOX12 inh: inactive; VDR inhibitor: inactive; Sfp inh: inactive
